Results as given in PubChem BioAssay (NCATS).
Records with an inconclusive call do not appear. The source made the active and inactive calls. The call rests on the fitted dose curve; in most records, active means well fitted inhibition curve with a large enough effect; inconclusive means small, poorly fitted or top-dose-only effect; inactive means flat fitted curve, though single readings scatter.

Assays:
Test in all cases: Cytotoxic Profiling of Annotated Libraries Using Quantitative High-Throughput Screening (AID 1296008); further: nearly all actives have a fitted effect of over 60% in size
Details in all cases: Five cell lines viability, CellTiter-Glo ATP luminescence, 48-72 h; max response: active compounds read low
CRL-7250 = normal cell line; test system: CRL-7250
How it was run: (§1)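 Cells exposed to compounds for 48 or 72 hr at 37 degrees Celsius. Viability read as ATP-coupled luminescence with CellTiter-Glo after 10 min at room temperature.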

HEK293 = test system: HEK293
How it was run: as §1

HaCat = test system: HaCat
How it was run: as §1

KB-3-1 = test system: KB-3-1
How it was run: as §1

NIH3T3 = test system: NIH3T3
How it was run: as §1

Measured: max response
On the % scale 0 is the no-effect control and ±100 the full control effect.

CCOC(=O)c1ccc(N(C)c2csc(-c3ccccc3)n2)cc1
inactive: CRL-7250 4.84% | HEK293 | HaCat | KB-3-1 0.515% | NIH3T3

CC(=O)O[C@@]1(C)C[C@@H](O)[C@]2(O)C=CO[C@@H](O[C@@H]3O[C@H](CO)[C@@H](O)[C@H](O)[C@H]3O)[C@@H]21
inactive: CRL-7250 -0.355% | HEK293 | HaCat 3.46% | KB-3-1 | NIH3T3

CC1(C)CC2C3=CCC4C5(C)CCC(OC6OC(CO)C(O)C(OC7OC(CO)C(O)C(OC8OC(CO)C(O)C(OC9OC(COC%10OC(CO)C(O)C(O)C%10O)C(O)C(O)C9O)C8O)C7O)C6O)C(C)(C)C5CCC4(C)C3(C)CCC2(C(=O)O)CC1O (stereo not given)
inactive: CRL-7250 | HEK293 | HaCat -4.22% | KB-3-1 -7.8% | NIH3T3 2.99%

NCCOCCOCCNC(=O)Cc1ccc(Nc2nc(NCc3ccc(F)cc3)nc(NCC3CCCCC3)n2)cc1
inactive: all assays above

CC(=O)O[C@H]1CC[C@@]2(CI)C(=CC[C@@H]3[C@@H]2CC[C@]2(C)[C@@H]([C@H](C)CCCC(C)C)CC[C@@H]32)C1
inactive: CRL-7250 -3.01% | HEK293 | HaCat 4.89% | KB-3-1 | NIH3T3

COC1(CC(C)C)NC(=O)C(O)(Cc2ccccc2)NC1=O (stereo not given)
inactive: CRL-7250 2.47% | HEK293 | HaCat | KB-3-1 -4.71% | NIH3T3

CC1(C)CCCC2(C)C(CO)C3CCC2C31 (stereo not given)
inactive: CRL-7250 -0.786% | HEK293 | HaCat 0.929% | KB-3-1 | NIH3T3

CC(=O)Oc1cc2c(s1)CCN([C@H](C(=O)C1CC1)c1ccccc1F)C2
inactive: CRL-7250 -0.62% | HEK293 | HaCat | KB-3-1 | NIH3T3 3.19%

C[C@@H](OC(=O)/C=C/c1ccc(O)cc1)C1=C[C@]2(C=C[C@@H]3C(C(=O)O)=CO[C@@H](O[C@@H]4O[C@H](CO[C@@H]5O[C@H](CO)[C@@H](O)[C@H](O)[C@H]5O)[C@@H](O)[C@H](O)[C@H]4O)[C@@H]32)OC1=O
inactive: CRL-7250 1.07% | HEK293 | HaCat 4.46% | KB-3-1 4.2% | NIH3T3 2.02%

O=C1NC(=Nc2ccccc2F)S/C1=C\c1ccc(C(=O)O)cc1
inactive: CRL-7250 -10.7% | HEK293 | HaCat | KB-3-1 | NIH3T3 -1.07%

COC1=CC(=O)C[C@@H](C)[C@]12Oc1cc(OC)cc(OC)c1C2=O
inactive: CRL-7250 -2.71% | HEK293 | HaCat -2.69% | KB-3-1 5.37% | NIH3T3

C[C@@H]1C(=O)O[C@H]2CC34[C@H]5C[C@@H](C(C)(C)C)C36[C@@H](OC(=O)[C@@H]6O)OC4(C(=O)O5)[C@]21O (stereo not given in full)
inactive: CRL-7250 -2.58% | HEK293 | HaCat | KB-3-1 9.69% | NIH3T3 4.14%

C=C(C)C1CC2(CO)C(=CC1=O)CCC(O)C2C (stereo not given)
inactive: CRL-7250 3.39% | HEK293 | HaCat -2.77% | KB-3-1 4.67% | NIH3T3

CC1=C2CC3OC3(C)CCC3OC3(C)CC2OC1=O (stereo not given)
inactive: CRL-7250 -1.41% | HEK293 | HaCat -1.36% | KB-3-1 | NIH3T3 -7.4%

CCC(C)C(=O)O[C@@H]1[C@@H](O)[C@@H](O[C@H]2O[C@H](CO)[C@@H](O)[C@H](O)[C@H]2O)O[C@H](CO)[C@H]1O (stereo not given in full)
inactive: all assays above

CO[C@@]12CC3[C@@H]([C@@H](O)[C@@H](OC(C)=O)C4[C@](C)(COC(C)=O)CCC[C@]34C)[C@@H](C)C1=CC(=O)O2 (stereo not given in full)
inactive: CRL-7250 | HEK293 | HaCat 3.42% | KB-3-1 | NIH3T3

CC1(C)CCC2(C(=O)OC3OC(COC4OC(CO)C(O)C(O)C4O)C(O)C(O)C3O)CCC3(C)C(=CCC4C5(C)CCC(O)C(C)(C(=O)O)C5CCC43C)C2C1O (stereo not given)
inactive: CRL-7250 | HEK293 | HaCat 2.41% | KB-3-1 | NIH3T3 4.9%

CC1=C2C(=O)C=C(CO)[C@@H]2[C@H]2OC(=O)[C@H](C)[C@@H]2[C@@H](O)C1
inactive: CRL-7250 | HEK293 | HaCat | KB-3-1 1.39% | NIH3T3 -3.32%

C=CCc1ccc(O[C@@H]2O[C@H](CO[C@@H]3O[C@H](CO)[C@@H](O)[C@H](O)[C@H]3O)[C@@H](O)[C@H](O)[C@H]2O)c(O)c1
inactive: CRL-7250 -24.9% | HEK293 | HaCat -10.9% | KB-3-1 -2.46% | NIH3T3

C[C@@H]1O[C@@H](O[C@H]2[C@H](O[C@H]3CC[C@@]4(C)C(CC[C@]5(C)C4CC=C4C6CC(C)(C)CC[C@]6(C(=O)O[C@@H]6O[C@H](CO[C@@H]7O[C@H](CO)[C@@H](O[C@@H]8O[C@@H](C)[C@H](O)[C@@H](O)[C@H]8O)[C@H](O)[C@H]7O)[C@@H](O)[C@H](O)[C@H]6O)CC[C@]45C)[C@]3(C)CO)OC[C@H](O)[C@@H]2O)[C@H](O)[C@H](O)[C@H]1O (stereo not given in full)
inactive: CRL-7250 | HEK293 | HaCat -8.43% | KB-3-1 4.12% | NIH3T3 -6.66%
